VACV mCherry inh = inhibitors of vaccinia virus infection (mCherry reporter signal); Vaccinia virus mCherry reporter infection, fluorescence; Potency, µM (highest dose often 36.5 µM), inactives show top-dose activity change, negative = inhibition, actives largely listed as inhibitors; 310,000 tested, 0.63% active; calls by dose curve; tested in A549 cells; further: nearly all actives have a fitted effect of over 35% in size
VACV Venus inh = vaccinia inhibition (Venus reporter). Vaccinia virus Venus reporter expression, fluorescence. Potency, µM (top dose mostly 36.5 µM), for the others: at the top dose activity change, negative = inhibition, actives largely listed as inhibitors. 330,000 tested, 0.46% active. AID 720580; calls by dose curve; tested in A549 cells; further: nearly all actives have a fitted effect of over 30% in size
MARV entry inh = Marburg virus entry inhibition; AID 540276; Potency, µM (titrated, usually from 37.8 µM), for the others: at the highest dose activity change, negative = inhibition, usual class: inhibitors; Marburg virus pseudotyped entry inhibition, cell reporter; 300,000 tested, 1.8% active; calls by dose curve; tested in HEK293 cells
Lassa entry inh = blocks Lassa virus binding to or entry into cells. Potency, µM (top dose mostly 37.9 µM), for inactives: top-dose activity change, negative = inhibition, usual class: inhibitors. Lassa virus pseudotype entry inhibition, cell reporter. 300,000 tested, 1.2% active; calls by dose curve; tested in HEK293 cells; further: nearly all actives have a fitted effect of over 50% in size
HCV inhibitor = HCV inhibition | Huh7.5.1 HCVcc-Cre infection, luciferase reporter, 44 h | Potency, µM (series often up to 41.8 µM), without a hit: at the top dose activity change, negative = inhibition, actives largely listed as inhibitors | 340,000 tested, 3.4% active | AID 651820; active means well fitted inhibition curve with a large enough effect; inconclusive means small, poorly fitted or top-dose-only effect, or another doubt; inactive means no such curve, though single readings can be large or run the other way
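1,000 cells/well; 4 h culture; + compound; + HCVcc-Cre (~0.5 moi); 44 h; luciferase substrate, RT 15 min; read 15 sec.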
Active calls of the source: *; i = inactive; ? = inconclusive; · = not tested or not shown; [ ] = remark or other dose. A selection: hits, their analogues and other compounds. The true share with any hit is near 4.6%. On the % scale 0 is the no-effect control and ±100 the full control effect; potency means the concentration at half of the fitted maximal effect.

SMILES	VACV mCherry inh	VACV Venus inh	MARV entry inh	Lassa entry inh	HCV inhibitor
O=C1/C(=C/c2ccc(N3CCOCC3)o2)SC(=Nc2ccccc2)N1CCc1c[nH]c2ccccc12	?	19.5%	?	7.08µM*	3.16µM*
Cc1cc(C)n2nc(C)c(-c3ccccc3)c2n1	·	·	·	·	-28.9%
O=C(CCc1ccccc1)NCc1nc2cccnc2n1Cc1ccc(F)cc1	-8.6%	-12.1%	·	-1.2%[46.1 µM]	·
C[C@@H]1C=CCCO[C@]12C(=O)N(Cc1ccc(Br)cc1)c1ccccc12	·	·	26.8%[14.2 µM]	·	·
O=C(CN1CCOCC1)NNc1c2ccccc2nc2ccccc12	?	-5.2%	-21.5%[46.1 µM]	-17.8%[46.1 µM]	8.91µM*
O=C(CCN1CCN(Cc2ccccc2)CC1)NNC(=O)Cc1ccc(Cl)c(Cl)c1	28.2µM*	?	-24.4%	15.1%	?
CC(C)n1cnc2c(Nc3ccc(C(=O)O)cc3)nc(Cl)nc21	i	-23.6%	·	·	9.2%
O=C(N/N=C/c1cccc(F)c1)c1csc2c1CCCC2	·	-19.1%	?	?	-12.9%
O=C(c1cc(COc2cccc(C(F)(F)F)c2)on1)N1CCCC1	-3.4%	-8.3%	·	·	·
CCOC(=O)C(=Cc1ccc(-n2cncn2)cc1)C(=O)OCC	?	?	?	11.2µM*	-25.3%
CC(C)(Oc1ccc(Cl)cc1)C(=O)Nc1ccncc1	·	?	?	-14.3%	11.2µM*
CC(NC(=O)C1CCOCC1)c1nnc2n1CCN(Cc1cc3c(cc1Cl)OCO3)CC2 (stereo unspecified)	0.0%	-20.7%	·	·	·
COc1ccc(N(C(=O)c2ccccc2)S(=O)(=O)c2ccc3c(c2)n(C)c(=O)n3C)cc1	-16.8%	-17.7%	5.2%[46.1 µM]	-19.9%[46.1 µM]	·
O=C(OCc1c(F)cccc1Cl)c1cc([N+](=O)[O-])ccc1N1CCOCC1	?	-9.4%	-14.0%[46.1 µM]	-26.8%	11.2µM*
Cc1cccc(C)c1NC(=O)Cn1c(=O)cc(C)c2c(C)nn(-c3cccc(Cl)c3C)c21	-6.4%	5.7%	·	27.2%[46.1 µM]	·
O=C(COc1ccc(C(=O)c2ccccc2)cc1)Nc1cccnc1	-13.3%	2.4%	?	?	6.31µM*
CC1CC(C)(O)CC(C(O)CC2CC(=O)NC(=O)C2)C1=O (stereo unspecified)	?	35.5µM*	0.1µM*	0.398µM*	?
CC(=O)Oc1ccc2ccc3ccc(C(C)=O)cc3c2c1	?	-9.1%	29.8%[46.1 µM]	19.8%[46.1 µM]	12.6µM*
O=C(CNc1cccc2ccccc12)N/N=C/c1ccc[nH]1	?	?	?	?	1µM*
COc1ccc(NC(=O)c2ccc(CNS(=O)(=O)c3ccc4c(c3)C(C)(C)C(=O)N4C)cc2)cc1	-8.9%	-1.3%	·	?	·
Brc1ccc(-c2ccc(CNCCSc3nnnn3-c3ccccc3)o2)cc1	-2.9%	-4.3%	1.6%[46.1 µM]	20.7%[46.1 µM]	·
COc1cc(C2c3c(oc4ccc(F)cc4c3=O)C(=O)N2c2nc(C)c(C)s2)cc(OC)c1OC (stereo unspecified)	-5.7%	-2.0%	?	-6.4%[46.1 µM]	·
O=C(O)C#CC(=O)O	i	-13.2%	·	·	·
O=Cc1ccnc2ccccc12	-17.0%	-4.8%	·	·	·
CN(C(=O)Cn1cc([N+](=O)[O-])ccc1=O)C1CCCCC1	-11.8%	3.6%	1.26µM*	8.9%	-13.5%
SMILES	VACV mCherry inh	VACV Venus inh	MARV entry inh	Lassa entry inh	HCV inhibitor
CC1(C)CC[C@]2(C(=O)O)CC[C@]3(C)C(=CC[C@@H]4[C@@]5(C)CC[C@H](O[C@@H]6O[C@H](C(=O)O)[C@@H](O)[C@H](O[C@@H]7OC[C@H](O)[C@H](O)[C@H]7O)[C@H]6O)C(C)(C)[C@@H]5CC[C@]43C)[C@@H]2C1	?	7.94µM*	·	·	11.2µM*
O=C(c1nn2c(C(F)(F)F)cc(-c3ccccc3)nc2c1Cl)N1CCN2CCCC2C1 (stereo unspecified)	?	-27.5%	?	-17.3%[46.1 µM]	11.2µM*
COC(=O)C1CCN(Cc2ccc3c(c2)CN(C(=O)c2cc(C)oc2C)CCO3)CC1	-5.7%	0.6%	·	·	·
Cc1nc(-c2ccc(C(=O)Nc3cccc(F)c3)cc2)cs1	-0.1%	-5.5%	5.01µM*	?	3.55µM*
Cc1cc(C)cc(OCC(O)CN2CCC(CN3C(=O)c4cccc5cccc(c45)C3=O)CC2)c1 (stereo unspecified)	?	?	-0.9%	·	2.24µM*
O=C(Cn1c(=O)oc2cc(S(=O)(=O)N3CCCCCC3)ccc21)NCc1ccccc1Cl	-4.8%	-23.0%	·	?	·
O=S(=O)(c1ccc(-c2cc(C(F)(F)F)on2)s1)N1CCN(c2ccc(F)cc2)CC1	?	?	·	-2.1%[46.1 µM]	·
COc1ccc(CCNC(=O)COc2ccc(N(C)S(=O)(=O)c3ccc(C)cc3)cc2)cc1OC	i	6.0%	?	?	?
CC(C)N1CCN(Cc2cccc([N+](=O)[O-])c2)CC1	i	-3.2%	5.9%[46.1 µM]	?	-2.8%
Cc1ncc(Cc2ccccc2)c(C2CCN(S(=O)(=O)C[C@]34CC[C@H](CC3=O)C4(C)C)CC2)n1	-19.4%	-19.0%	·	·	·
Cc1cc(=O)n(Cc2ccc(Cl)cc2)c2c1c(C)nn2-c1ccccc1	-16.8%	-8.8%	·	1.9%[46.1 µM]	·
CC(C)C1CC(CCN)(Cc2ccccc2)CCO1 (stereo unspecified)	-9.2%	-17.4%	14.6µM*	0.2%[46.1 µM]	?
CSCc1cc(N2CCCC2)nc(-c2ccccc2)n1	-11.2%	-6.9%	2.7%[46.1 µM]	-1.8%	?
Cc1ccc(C(=O)OCC(=O)Nc2ccccc2)cc1NC(=O)c1ccco1	·	·	1.1%	5.8%	-8.5%
CN(C(=O)COC(=O)c1cc(-c2ccccc2Cl)nc2ccccc12)C1CCS(=O)(=O)C1 (stereo unspecified)	-1.9%	-15.1%	0.6%	-9.4%	4.9%
O=C(Cc1ccccn1)c1ccc(Cl)cc1	-1.4%	-1.4%	·	·	-6.0%
Cc1c(Cl)c([N+](=O)[O-])nn1Cc1ccc(C(=O)N/N=C\c2cccc(Br)c2)o1	·	28.2µM*	?	-27.3%	?
CCOC(=O)NN=C1C[C@@H](O)[C@@H](O)[C@@H]2[C@H]3C(=O)N(C[C@@H]4CCCO4)C(=O)[C@@H]3CC[C@H]12	·	·	5.7%[14.2 µM]	·	·
N#Cc1cc([N+](=O)[O-])c2sc(C(N)=O)[n+]([O-])c2c1	·	·	-22.1%	?	·
CCOc1ccc(CN2C(=O)c3ccccc3Sc3ccc(C(=O)NCCc4ccccc4)cc32)cc1	-9.9%	-5.5%	?	?	·
Cc1nc(N2CCN(C(=O)c3ccco3)CC2)c2c3c(sc2n1)CCCC3	?	-21.9%	?	-55.7%	2.82µM*
COc1ccc(C2C(C#N)=C(N)Oc3c2ccc2cccnc32)cc1OC (stereo unspecified)	8.91µM*	?	?	?	-16.8%
COc1ccc(N2CCc3c(C)nc4c(OC)cc(OC)cc4c32)cc1	?	?	?	?	12.6µM*

High-throughput results as filed in PubChem.
